In PubChem BioAssay AID504882 (Broad Institute, 2011) one finds outcome data, which are given here for 105 compounds.

Molecules are shown by their SMILES. Out of some 1,200 compounds screened, about 290 (24%) were called active. Another 9% or so got no clear call; they are omitted. The rule behind the calls is not given here. A selection follows. Measured potencies and affinities stand elsewhere.

A short description of the assay: cytotoxicity in EBV lymphoblastoid cells, dose response, cytotoxicity control, cell-based, plate reader, cherry-picks, set 2 (AID 504882). The note with it: EBV lymphoblastoid cells (LCL) viability; series mostly up to 19.5 µM.
As for `Cc1ccc(-c2cc(N)n3nc(-c4ccc(C)cc4)cc3n2)cc1`, the result was inactive. Next, `O=[N+]([O-])c1ccc2ncnc(N3CCN(Cc4ccc5c(c4)OCO5)CC3)c2c1`: “inactive”; `Fc1ccc2[nH]c3c(N4CCN(c5ccccc5)CC4)ncnc3c2c1`: “inactive”; `CC(C)(C)OC(=O)N1Cc2ccccc2C[C@H]1C(=O)NCC(=O)Nc1ccc2c(c1)OCCO2`: “inactive”. The entry for `O=C(C1CCCCC1)N1CCN(c2ncccn2)CC1` is “inactive”; for `COC(=O)c1ccccc1NC(=O)CC(=O)Nc1ccccc1C(=O)OC` it is “inactive”. The entry for `O=C(NCCCN1CCCCC1)c1ccc2c(c1)NC(=O)c1ccccc1S2` is “inactive”; for `CCOc1ccc(NC(=O)c2ccc(N3CC4CC(C3)c3cccc(=O)n3C4)c(NC(=O)c3cccnc3)c2)cc1` (stereo not given) it is “inactive”; for `CSc1ccccc1OCc1cc(C(=O)N2CCC[C@H]2C(N)=O)no1` it is “inactive”. With `COC(CNC(=O)c1ccc(N2CCC3(CC2)OCCO3)c([N+](=O)[O-])c1)OC`, the compound was called inactive.

As for `Cc1ccnc(NC(=O)c2ccc(C(=O)c3ccccc3)cc2)c1`, the result was inactive.

With `COc1ccc(C(=O)Nc2cc(C)c(NC(=O)c3ccccc3OC)cn2)cc1`, the compound was called inactive.

Take `COc1ccccc1-c1ccccc1C1=CC(=O)CC(C)(C)C1=O`: the call was inactive. Next, `COc1ccc(C2=NN(C(=O)CSC3=NN4CCCC(=O)N=C4S3)C(c3cccc(OC)c3OC)C2)cc1` (stereo not given): “inactive”.

For the compound `O=C(O)c1ccc(N/N=C/c2cc3cc4c(cc3nc2Cl)OCCO4)cc1`, the outcome was inactive. In the case of `Clc1ccc(-c2ccnc(Oc3ccc4ccccc4c3)n2)cc1`, the result was inactive.

Turning to `CCOC(=O)[C@H]1[C@H]2COc3ccc(OC)cc3[C@@H]2N2C(=O)CN(C)C(=O)[C@@]12C`, the result was inactive. The entry for `CN(C)CCCC1(c2ccc(F)cc2)OCc2cc(C#N)ccc21` (stereo not given) is “inactive”. Turning to `CC1(C)Cc2nc3sc4c(SCC(=O)O)ncnc4c3cc2CO1`, the compound was classed as inactive. The entry for `COc1ccc(C=C2OC(=O)C(C(C)=O)=C2O)cc1` is “inactive”. Next, `COc1ccc(-c2oc3ncnc(NCCN4CCOCC4)c3c2-c2ccc(OC)cc2)cc1`: “inactive”; `CCN(CC(=O)Nc1ccc(NC(C)=O)cc1)C(=O)c1cccnc1Sc1ccc(C)c(C)c1`: “inactive”; `COc1ccc(N2Cc3cccc(C(=O)NC(C)CCc4ccco4)c3C2=O)cc1` (stereo not given): “inactive”. The entry for `COc1ccc(-c2cc(C(=O)N3CCCC3)no2)cc1` is “inactive”. Regarding `CC(Sc1nc(-c2ccc(F)cc2)cs1)C(=O)N1c2ccccc2CC1C` (stereo not given), the outcome was inactive. In the case of `Cc1ccc(CN2C(=O)CCC2C(=O)NCCCN2CCC(C)CC2)cc1` (stereo not given), the result was inactive. `Cc1cnc(NC(=O)c2ccc(OCC3CCCO3)cc2)s1` (stereo not given): the compound was called inactive. Next, `CCN(CC)S(=O)(=O)c1ccc(N=NC2=C(O)CCCC2=O)cc1`: “inactive”; `CCN(CC)S(=O)(=O)c1cccc(-n2c(O)c(C=Nc3ccccc3C(=O)O)c3ccccc3c2=O)c1`: “inactive”; `O=C(O)c1ccc(N/N=C/c2ccc3ncccc3c2)cc1`: “inactive”.

`COc1ccc(C(=O)CN(CCC(=O)O)S(=O)(=O)c2ccc([N+](=O)[O-])cc2)cc1`: the result was inactive.

For `O=C(NCCc1ccccc1)c1ccc2nccnc2c1`, the compound was classed as inactive. The entry for `CCN(C(=O)CSc1nnc(Nc2cccc(C)c2C)s1)C1CCS(=O)(=O)C1` (stereo not given) is “inactive”; for `CCCC(C)NC(C)C(=O)NC1CCCC1` (stereo not given) it is “inactive”.

As to `COCCNC(=O)C1CCC(CNS(=O)(=O)c2ccccc2)CC1` (stereo not given), the result was inactive.

On to `Cc1ccc(-c2nnn(CC(=O)N(Cc3ccco3)C(C(=O)NC(C)(C)C)c3ccncc3)n2)o1` (stereo not given), for which the call was inactive.

For the compound `COCCCNC(=O)CN1C(=O)COc2ccc(S(=O)(=O)N3CCOCC3)cc21`, the result was inactive.

In the case of `O=C(CN1C(=O)c2ccccc2S1(=O)=O)c1ccccc1F`, the call was inactive.

`CN(Cc1ccccc1)c1nc(N)c([N+](=O)[O-])c(NCc2ccccc2)n1`: the compound was classed as inactive.

Consider `CCCCCn1c(N2CCOCC2)nc2c1c(=O)n(CC(N)=O)c(=O)n2C`, for which the call was inactive.

For the compound `NC(=O)N/N=C/c1ccc(N2CCOCC2)s1`, the result was inactive.

`CCCCCC(=O)N1C[C@@H](O)[C@H](n2cc(C3CC3)nn2)C[C@@H]1c1ccc(C)cc1`: the outcome was inactive.

Turning to `CCN1CCN(Cc2ccc(NC(=O)c3ccc(C)c(NC(=O)c4cccc5[nH]ccc45)c3)cc2C(F)(F)F)CC1`, the result was inactive. Next, `CCN1CCN(Cc2ccc(NC(=O)c3ccc(C)c(NC(=O)N4CCNC4=O)c3)cc2C(F)(F)F)CC1`: “inactive”; `COc1ccc(/C(CC2OC(=O)c3ccccc32)=N\NC(N)=O)cc1` (stereo not given): “inactive”. As to `c1ccc2c(-c3ccncc3)c[nH]c2c1`, the outcome was inactive. The entry for `C[C@@H]1CN([C@@H](C)CO)C(=O)c2cc(NC(=O)Nc3ccccc3)ccc2O[C@H]1CN(C)C(=O)Nc1cccc2ccccc12` is “inactive”. The entry for `c1ccc(C2c3[nH]c4ccccc4c3CCN2Cc2cccn2-c2ccccn2)nc1` (stereo not given) is “inactive”; for `COc1ccccc1NC(=O)C(=O)N/N=C(\C)CC(=O)Nc1ccccc1C(F)(F)F` it is “inactive”. Next, `COc1ccc(C(=O)N2CC(=O)Nc3ccccc32)cc1S(=O)(=O)N1CCCC1`: “inactive”; `COc1ccc(N2C(=O)CC(Sc3nnc(-c4ccccc4)o3)C2=O)cc1` (stereo not given): “inactive”; `COc1cc(OC)cc(-c2c(C#Cc3ccsc3)c3cc(-c4cc(OC)c(OC)c(OC)c4)ccc3n2C)c1`: “inactive”. Consider `Cc1nc(N)nc(SCc2ccc([N+](=O)[O-])cc2)c1N`, for which the compound was called inactive. Next, `COCCCn1cnnc1SCC(=O)Nc1ccc(S(=O)(=O)N2CCCC2)cc1`: “inactive”; `O=C(CCN1CCC(c2ccccc2)C1)c1ccc2c(c1)OCCO2` (stereo not given): “inactive”; `COCCn1c(C)cc(C(=O)COC(=O)C23CC4CC(CC(O)(C4)C2)C3)c1C`: “inactive”. Next, `CC(C)OCCCNC(=O)C1CCC(CNS(=O)(=O)c2ccccc2)CC1` (stereo not given): “inactive”; `COC(=O)c1cc2n(n1)CCN(Cc1ccccc1Cl)C2=O`: “inactive”; `COc1ccc(OC)c2c1sc(=NC(=O)c1ccco1)n2C`: “inactive”. The entry for `CCc1cc2c(Sc3nc4ccccc4s3)ncnc2s1` is “inactive”; for `c1ccc(-n2nnc3c(N4CCOCC4)ncnc32)cc1` it is “inactive”.

As for `Cc1ccc(CNC(=O)C2CCN(S(=O)(=O)c3c(C)noc3/C=C/c3ccco3)CC2)cc1`, the outcome was inactive. Next, `COc1cc(Cl)cc(C(c2c(C(=O)O)[nH]c3ccccc23)c2c(C(=O)O)[nH]c3ccccc23)c1O`: “inactive”; `Cn1cccc1C(=O)OCC(=O)Nc1ccc2c(c1)OCO2`: “inactive”; `Cc1ccc(C(=O)N2CCN(c3ccc(NC(=O)CSc4ccc(Cl)cc4)cc3)CC2)cc1`: “inactive”. The entry for `O=C(Nc1cccc(Cl)c1)Nc1cccc(C(=O)O)c1` is “inactive”; for `CC1CCN(c2ccc(-c3ccc(NC(=O)C(F)(F)F)cc3)nn2)CC1` it is “inactive”; for `CSc1ccccc1NC(=O)CN1CCCCC1C` (stereo not given) it is “inactive”. With `Cn1cccc1CC(=O)NNC(=S)Nc1ccccc1Cl`, the compound was called inactive.

For the compound `S=C(NN=C1C2CC3CC(C2)CC1C3)Nc1ccccc1`, the call was inactive. Next, `CC(=O)NC(CCS(C)(=O)=O)C(=O)Nc1ccc(Cl)c(Cl)c1` (stereo not given): “inactive”; `Cc1ccc(NC(=S)NCc2cccs2)cc1`: “inactive”.

As to `Cc1ccnc(NC(=O)c2cccc(NC(=O)c3ccc(Cl)c(Cl)c3)c2)c1`, the result was inactive.

Take `COc1ccccc1NC(=S)NN=C(C)c1ccccn1`: the outcome was inactive. The entry for `COCCCNCC1C(Oc2ccc(Cl)cc2)C(=O)N1c1ccccc1C` (stereo not given) is “inactive”. The entry for `O=c1cc(Cl)nc2ccccn12` is “inactive”; for `CCCc1nc(SCC(=O)NCc2ccco2)c2c(=O)n(C)c(=O)n(C)c2n1` it is “inactive”; for `COC(=O)[C@@]1(Cc2ccccc2)[C@H]2C(=O)N(Cc3ccccc3)C(=O)[C@H]2[C@H]2CN=C(SCc3ccc(Cl)cc3)N21` it is “inactive”. Next, `CCOCCCNC(=O)CN1C(=O)/C(=C\c2ccc(C)cc2)Sc2ccccc21`: “inactive”; `O=C1NC(c2cccc(OCc3ccccc3)c2)Nc2ccccc21` (stereo not given): “inactive”; `COc1ccccc1C1(CC(=O)O)CCOC(C)(C)C1` (stereo not given): “inactive”. On to `Clc1cccc(CN2CCCCCC2)c1`, for which the compound was classed as inactive. Next, `O=C(c1ccccc1Br)N1CCN(Cc2ccc3c(c2)OCO3)CC1`: “inactive”; `Fc1cccc(Cl)c1/C=N/n1c(-c2cccnc2)n[nH]c1=S`: “inactive”; `Cn1c(-c2ccccc2)cnc1SCC(=O)N1CCCCC1`: “inactive”.

Turning to `COc1ccc([C@H]2N[C@]3(CCCN(Cc4ccco4)C3=O)[C@H]3C(=O)N(Cc4ccccc4)C(=O)[C@@H]23)cc1`, the call was inactive.

As to `Cc1nn(-c2ccccc2)c(Cl)c1C(=O)N1CCN(c2ncnc3c2cnn3-c2ccccc2)CC1`, the call was inactive. For `COc1ccc(/C=C2\N=C(C)OC2=O)cc1[N+](=O)[O-]`, the call was inactive.

As to `Cc1ccc(N2C(=O)c3ccccc3C2Nc2cccnc2)nc1` (stereo not given), the result was inactive. The entry for `C=CCN=C1NN=C(c2cc(C)n(CCOC)c2C)CS1` is “inactive”. `COc1ccc(-c2nc(CN3CCC(C(=O)N4CCOCC4)CC3)c(C)o2)cc1C`: the compound was called inactive. Next, `Cc1cc2ccccc2n1CCNC(=O)COc1ccc2ccccc2c1`: “inactive”; `Cc1ccccc1C(=O)c1c[nH]c(C(=O)NCc2ccco2)c1`: “inactive”; `O=C1c2ccccc2C(O)N1Cc1ccccc1` (stereo not given): “inactive”. `Nc1ncnc2c1c(-c1ccc(Oc3ccccc3)cc1)cn2C1CCCC1`: the compound was classed as inactive. The entry for `CN1CCN(C(=O)C2=C[C@@H](C(C)(C)C)C[C@@H](OCc3ccc(CO)cc3)O2)CC1` is “inactive”; for `COc1ccc(C(CNC(=O)Nc2ccccc2)N2CCN(C)CC2)cc1` (stereo not given) it is “inactive”; for `CC1CN(c2cc(=O)n(-c3ccccc3)c(=O)[nH]2)CC(C)O1` (stereo not given) it is “inactive”. Next, `N#CCCn1cc(C(=O)Nc2ccccn2)c(-c2ccccc2)n1`: “inactive”; `Cc1ccc(NC(=O)C(=O)Nc2ccccn2)cc1`: “inactive”. The entry for `O=C(Nc1ccccn1)NC1CCCCC1` is “inactive”; for `COc1ccc(OCC(=O)Nc2nccs2)cc1` it is “inactive”; for `O=[N+]([O-])c1ccc(N2CCN(Cc3cccc([N+](=O)[O-])c3)CC2)cc1` it is “inactive”. On to `Cc1ccc(C2=C/C(=C\c3cccnc3)C(=O)O2)cc1`, for which the compound was classed as inactive. Next, `CCOc1ccc(N(C(C)C(=O)N2CCCCCC2)S(C)(=O)=O)cc1` (stereo not given): “inactive”.
